Molecules are shown by their SMILES. Several values for one entry are separate records, joined by “and”; a condition that tells them apart may be missing. Equal entries are not always repeated. Inconclusive results are not listed. Where a call stands in place of a potency, no number is given. Where a structure was tested more than once in an assay, its records may differ in their call. Activity calls are given as the source filed them. Calls follow the shape of the dose curve; as a rule, active = well fitted activation curve with a large enough effect in the repeat runs; inconclusive = weak or mixed curves; inactive = flat fitted curve, though single readings scatter.
Potency is read from the fitted curve at half-maximal effect.

The experiment is described as follows: A CellTox Green Cytotoxicity Assay to monitor cytotoxicity in HepG2 cells - 8 hour (AID 1224890). Also: nearly all actives have a fitted effect of over 45% in size. Particulars: CellTox Green fluorescence; series mostly up to 76.8 µM. An excerpt:
National Center for Advancing Translational Sciences [NCATS]
NIH Chemical Genomics Center [NCGC]
U.S. Environmental Protection Agency [EPA]
National Institutes of Environmental Health Sciences [NIEHS]
National Toxicology Program [NTP]
Cell-based models are critical for drug discovery. Determining the natural cytotoxic effects resulting from test compounds is an essential research activity. A CellTox Green Cytotoxicity Assay to monitor cytotoxicity in real time of continues cell culture during 40 hours of the compound treatment was used to screen Tox21 10K library compounds in HepG2 cells. CellTox Green Cytotoxicity Assay is a nonlytic, homogeneous, biofluorescent method to measure cytotoxicity in cell culture after experimental manipulation. The assay system uses a proprietary asymmetric cyanine dye that is excluded from viable cells but preferentially stains the dead cell's DNA. […] Viable cells produce no appreciable increases in fluorescence. Therefore, the fluorescence signal produced by the binding interaction with dead cell DNA is proportional to cytotoxicity.
The mixture of HepG2 cell suspension and reagents were dispensed at 600cells/6 ul/well in 1536-well tissue culture treated black solid bottom plates using a Multidrop dispenser. After the assay plates were incubated at a 37 C/5% CO2 incubator for 5 hours, 23 nL of compounds dissolved in DMSO, positive and negative controls was transferred to the assay plate by a pintool work station. The plates were incubated at 37 C for 40 hours. The fluorescence intensity were measured at 0h, 8h, 16h, 24h, 32h and 40h time points using ViewLux plate reader during compound treatment.
On to `O=c1[nH]c(=O)n([C@H]2CCCO2)cc1F`, for which the Potency entry was “inactive”.

Consider `COc1ccc(Cl)cc1C(=O)NCCc1ccc(S(=O)(=O)NC(=O)NC2CCCCC2)cc1`, for which the Potency entry is “inactive”.

Turning to `CCCCCC/C(C=O)=C\c1ccccc1`, the Potency entry was “inactive”.

For the molecule `O=C(O)c1ccc(C(=O)O)cc1`, the Potency entry was “inactive”.

As to `Nc1ccccc1[N+](=O)[O-]`, the Potency result is “inactive”.

With `CCCCCCOCCO`, the Potency entry is “inactive”.

As for `CN(C)CCOCCN(C)C`, the Potency result is “inactive and 49 µM (active)”.

On to `CCCCCCCC(=O)OC`, for which the Potency entry was “inactive”.

For `C=C(C)C(=O)O[C@H]1C[C@@H]2CC[C@@]1(C)C2(C)C`, the Potency entry was “inactive”.

With `Nc1cc([N+](=O)[O-])ccc1O`, the Potency entry was “inactive”.

`CCCCCCCCC/C=C/CC1CC(=O)OC1=O` (stereo not given): the Potency result is “inactive”.

For `CCCCCC1=CCCC1=O`, the Potency result was “inactive”.

For `CN(C)CCCN`, the Potency entry is “inactive”.

With `O=c1[nH]nnc2ccccc12`, the Potency entry was “inactive”.

Consider `c1ccc(OCCOc2ccccc2)cc1`, for which the Potency result was “inactive”.

For `C#C[C@]1(O)CC[C@H]2[C@@H]3CCC4=CC(=O)CC[C@@H]4[C@H]3CC[C@@]21C`, the Potency result is “inactive”.

As to `CC(=O)OCC(=O)[C@@]12N=C(C)O[C@@H]1C[C@H]1[C@@H]3CCC4=CC(=O)C=C[C@]4(C)[C@H]3[C@@H](O)C[C@@]12C`, the Potency entry is “inactive”.

With `c1c[nH]cn1`, the Potency entry is “inactive”.

For `O=C(O)c1cc(O)c(O)c(O)c1`, the Potency result was “inactive”.

In the case of `O=C(O)c1cc(=O)c2c(OCC(O)COc3cccc4oc(C(=O)O)cc(=O)c34)cccc2o1`, the Potency result is “inactive”.

Consider `Fc1ccc(Br)cc1`, for which the Potency result is “inactive”.

As for `CCOC(=O)NNc1nncc2ccccc12`, the Potency result is “inactive”.

`Cc1ccc2oc(=O)ccc2c1`: the Potency entry is “inactive”.

With `CCCCCCCCCCCCS`, the Potency entry is “inactive”.

Regarding `O=P(OC(CCl)CCl)(OC(CCl)CCl)OC(CCl)CCl`, the Potency result was “inactive”.

Regarding `CCCCC(CC)CO` (stereo not given), the Potency result was “inactive”.

With `Oc1cccc2ccccc12`, the Potency entry was “inactive”.

`CSCCC=O`: the Potency result was “inactive”.

For `CCC(O)OC(O)CC` (stereo not given), the Potency result is “inactive”.

Consider `CC[C@H](C)C(=O)O[C@H]1C[C@@H](C)C=C2C=C[C@H](C)[C@H](CC[C@@H]3C[C@@H](O)CC(=O)O3)[C@H]21`, for which the Potency result is “inactive”.

`CC(C)c1ccc(S(=O)(=O)O)cc1`: the Potency result was “inactive”.

For `Cc1ccc(S(N)(=O)=O)cc1`, the Potency entry is “inactive”.

On to `O=c1[nH]c(=O)n([C@H]2C[C@H](O)[C@@H](CO)O2)cc1Br`, for which the Potency result is “inactive”.

On to `O=C(O)c1ccc2c(c1)C(=O)OC2=O`, for which the Potency result was “inactive”.

`O=C(CC(C(=O)OC1CCCCC1)S(=O)(=O)O)OC1CCCCC1` (stereo not given): the Potency result was “inactive”.

On to `CCCCC(CC)COC(=O)CCCCC(=O)OCC(CC)CCCC` (stereo not given), for which the Potency result is “inactive”.

As for `CC1=CCC2CC1C2(C)C` (stereo not given), the Potency result is “inactive”.

With `N[C@@H](Cc1cc(I)c(Oc2cc(I)c(O)c(I)c2)c(I)c1)C(=O)O`, the Potency result was “inactive”.

Consider `OCCOCCOCCO`, for which the Potency result was “inactive”.

For the molecule `O=C(O)c1cc(C(=O)O)cc(S(=O)(=O)O)c1`, the Potency result was “inactive”.

The values are drawn from PubChem BioAssay (Tox21).
